# Assay results taken from publication PMC4336329 (PLoS ONE, 2015).
# The campaign covered roughly 310,000 compounds. About 14,000 (4.5%) showed an effect of 50% or more. The effect is printed as a negative number. The list comes from a sample in which strong results are over-represented; it also holds similar structures and randomly drawn compounds.
# Target: human ether-à-go-go-related gene (hERG) potassium channel (human, UniProt Q12809)
# Assay: primary screen, population patch clamp on CHO cells stably expressing hERG; higher = less effect of the substance
# 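Further: peak tail current of the secondary pulse compared with the same well before compound.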
# Chain of human ether-à-go-go-related gene (hERG) potassium channel (Q12809 whole entry, looked up): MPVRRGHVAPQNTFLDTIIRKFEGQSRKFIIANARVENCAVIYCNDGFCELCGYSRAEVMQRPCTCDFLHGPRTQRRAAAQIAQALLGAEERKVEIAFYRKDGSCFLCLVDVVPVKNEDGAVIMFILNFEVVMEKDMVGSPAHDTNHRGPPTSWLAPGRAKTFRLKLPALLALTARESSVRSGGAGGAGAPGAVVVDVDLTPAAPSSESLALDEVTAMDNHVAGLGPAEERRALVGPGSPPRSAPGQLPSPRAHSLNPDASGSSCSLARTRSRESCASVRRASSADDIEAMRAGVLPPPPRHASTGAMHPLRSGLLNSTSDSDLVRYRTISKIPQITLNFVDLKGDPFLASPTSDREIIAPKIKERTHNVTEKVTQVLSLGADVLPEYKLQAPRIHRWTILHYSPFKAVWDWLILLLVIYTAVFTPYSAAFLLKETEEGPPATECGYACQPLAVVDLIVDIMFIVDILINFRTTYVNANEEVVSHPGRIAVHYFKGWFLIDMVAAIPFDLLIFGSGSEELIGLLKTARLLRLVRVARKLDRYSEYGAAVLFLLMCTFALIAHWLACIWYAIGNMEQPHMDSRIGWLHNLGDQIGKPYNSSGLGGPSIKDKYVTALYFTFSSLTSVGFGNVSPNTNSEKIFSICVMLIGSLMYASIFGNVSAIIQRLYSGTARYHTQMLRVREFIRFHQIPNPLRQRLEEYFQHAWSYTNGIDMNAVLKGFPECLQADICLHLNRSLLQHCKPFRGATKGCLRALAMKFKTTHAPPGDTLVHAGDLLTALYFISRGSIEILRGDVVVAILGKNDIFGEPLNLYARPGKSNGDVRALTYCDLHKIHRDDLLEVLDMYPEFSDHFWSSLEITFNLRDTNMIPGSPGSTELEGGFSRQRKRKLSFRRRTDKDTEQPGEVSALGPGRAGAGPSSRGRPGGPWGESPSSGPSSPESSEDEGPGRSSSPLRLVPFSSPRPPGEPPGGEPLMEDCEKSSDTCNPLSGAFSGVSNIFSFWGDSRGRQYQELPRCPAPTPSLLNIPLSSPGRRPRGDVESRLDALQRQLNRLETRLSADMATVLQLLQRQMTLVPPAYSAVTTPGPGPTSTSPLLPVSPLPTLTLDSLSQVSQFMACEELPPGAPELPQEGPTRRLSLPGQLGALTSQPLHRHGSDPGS
row,Compound,"hERG current change (%, negative = inhibition) at 10uM [%]"
1,CCc1ccc2oc(C(=O)N3CCN(c4ccc(OC)cc4)CC3)cc(=O)c2c1,-36.7
2,COc1ccc(CNCc2cc(OC)ccc2OC)cc1.O=C(O)C(=O)O,-30.3
3,O=C(Cc1ccc(F)cc1)NCCS(=O)(=O)N1CCN(c2cccc(Cl)c2)CC1,-16.2
4,Cc1ccc(OCC(=O)N2CCN(Cc3ccc([N+](=O)[O-])cc3)CC2)cc1.O=C(O)C(=O)O,-81.2
5,Cc1cc(C(C)(C)C)cc(C)c1Cn1c2[n+](c3ccc(C(F)(F)F)cc31)CCCCC2.[Cl-],-55.4
6,CC1CCN(S(=O)(=O)c2cccc(C(=O)N3CCN(c4ccc(F)cc4)CC3)c2)CC1,-65.4
7,COc1ccc(OC)c(N(CC(=O)Nc2ccc3c(c2)OCCO3)S(C)(=O)=O)c1,9.64
8,CC(C)(OC(=O)c1ccc(F)cc1)c1cc2ccccc2c(=O)o1,3.1
9,Clc1ccc2oc(-c3cccnc3)nc2c1,-14.9
10,O=C(COc1cccc2c1CCN(Cc1ccccc1)C2=O)N1CCCCC1,-15
11,Cc1[nH]c2ccccc2c1Cc1nnc(SCC(=O)NCc2ccco2)o1,4.19
12,Cc1ccc(CSCC(=O)N(C)CC(=O)Nc2cccc(F)c2)cc1,-17.5
13,CC1CCN(CCOCCOc2ccccc2Br)CC1,-30.1
14,COCCCn1c(SCC(=O)Nc2cccc(C)n2)nnc1-c1ccco1,-69.3
15,O=C(COC(=O)C1CCC(=O)N1)Nc1ccc(Br)cc1 (stereo not drawn),12
16,CCSc1ccccc1C(=O)N1CCCC1,-5.81
17,CCCOc1cccc(C(=O)NC(=S)Nc2ccc(N3CCN(C)CC3)cc2)c1,1.67
18,Cc1cc(=O)oc2c(CN3CCCC3)c(O)c(Cl)cc12,5.35
19,CCCCC[C@H]1CN(Cc2ccccc2)C(=O)[C@@H]1CC(=O)NCc1ccc(OC)cc1,-56.4

row,Compound,"hERG current change (%, negative = inhibition) at 10uM [%]"
1,Cc1ccc2c(c1)C1CN(C)CCC1N2C(=O)COc1ccc(N(C)S(=O)(=O)c2cccs2)cc1 (stereo not drawn),-52.9
2,CCOC(=O)C1=C(c2ccc(O)cc2)NC(=O)NC1C (stereo not drawn),9.47
3,O=C(O)COc1cccc(/C=C2/SC(=S)N(Cc3ccccc3)C2=O)c1,0.27
4,Cc1cnc(C(=O)N2CCCC(C(=O)c3ccc(C(C)(C)C)cc3)C2)cn1 (stereo not drawn),-20.7
5,O=C(CN(C1CCCCC1)S(=O)(=O)c1ccc(F)cc1)NCc1ccncc1,-41.9
6,Cc1ccc(Nc2nnc(SCn3nnc4ccccc4c3=O)s2)cc1,2.83
7,Cc1ccc(NC(=O)CSCC(=O)N2c3ccccc3CCc3ccccc32)cc1,7.66
8,CCN(CC)S(=O)(=O)c1ccc(NC(=O)Cc2cccs2)cc1,5.81
9,Cc1ccsc1C(=O)C1CCCN(Cc2ccc(-n3cccn3)cc2)C1 (stereo not drawn),-67.7
10,CCC(C(=O)OC(C)C(=O)Nc1ccc(Cl)cn1)c1ccccc1 (stereo not drawn),0.842
11,OCCCn1c(C2CCCN2c2nc(-c3ccc(F)cc3)cs2)nc2cc(C(F)(F)F)ccc21 (stereo not drawn),-21
12,Cc1ccc2cc(/C=N/NC(=O)c3ccccc3[N+](=O)[O-])c(Cl)nc2c1,-5.33
13,O=C(NCc1ccc2c(c1)OCO2)c1ccccc1Cl,-2.6
14,COc1cccc(C(=O)C2CCCN(Cc3ccon3)C2)c1 (stereo not drawn),8.72
15,Cc1ccc(C(=O)Nc2ccc(NC(=O)c3ccco3)c(C)c2)cc1,14.7
16,O=S(=O)(NC(=NC1CCCCC1)c1ccccc1F)c1ccccc1,10.4
17,NC(=O)c1cc(S(=O)(=O)NCc2ccc(F)cc2)cs1,3.37
18,COC(=O)c1ccc(C(=O)N2CCCC(N3CCN(c4ccc(F)cc4)CC3)C2)nc1 (stereo not drawn),-56.1
19,CC1(C)Oc2ccc3ccc(=O)oc3c2[C@@H](O)[C@H]1O,15.5

row,Compound,"hERG current change (%, negative = inhibition) at 10uM [%]"
1,CCOC(CC(=O)NNC(=O)c1c(-c2ccccc2Cl)noc1C)OCC,17.7
2,Cn1cc(S(=O)(=O)NCc2ccco2)c(=O)n(C)c1=O,3.03
3,COC(=O)c1cccc(S(=O)(=O)N2CCC(n3nnc4cc(F)ccc43)CC2)c1,-34.3
4,Cc1ccc(C)c(CN2CCC(n3nccc3NC(=O)C3CCCC3)CC2)c1,-69.9
5,COc1ccc(C(=O)C[n+]2ccc3c(c2)nnn3-c2ccccc2)cc1.[Br-],-60.5
6,N#Cc1cccc(C(=O)OCC(=O)N2CCCc3ccccc32)c1,-1.94
7,Cc1ccc(C)n1NC(=O)c1cccs1,9.98
8,Cc1cc(OCc2ccc(C(=O)n3cccn3)o2)ccc1Cl,-0.553
9,COc1ccc(O)c(C=Nc2cc(NC(C)=O)c(Cl)cc2Cl)c1,2.95
10,COc1cccc(N2C(=O)C3C(C2=O)C3(c2ccccc2)c2ccccc2)c1 (stereo not drawn),-3.19
11,O=c1oc2ccccc2n1CCn1c2ccccc2c2nc3ccccc3nc21,10.7
12,COc1ccc(C)c2sc(N(CCCN(C)C)C(=O)c3ccc(S(=O)(=O)N4CCc5ccccc5C4)cc3)nc12.Cl,9.73
13,CCCc1ccc2oc(C(=O)N3CCC(O)CC3)c(C)c2c1,-12.2
14,Cc1cccc(C)c1NC(=O)C1c2cccc[n+]2CC(=O)N1Cc1cccs1.[I-] (stereo not drawn),4.89
15,COc1ccc(/C=C(\C#N)C(=O)NC(C)c2ccccc2)cc1O (stereo not drawn),-24.2
16,CCCCn1c(N)c(N(CCC(C)C)C(=O)COC(=O)c2ccccc2)c(=O)[nH]c1=O,3.79
17,COc1cccc(CN2CCN(CC(=O)NCCc3ccccc3)CC2)c1,-11.8
18,CC(=O)Nc1ccc(SC[C@H](Cc2ccccc2)N2CC[C@@H](O)CCC2=O)cc1,-7.75
19,COCCCn1c(C23CC4CC(CC(C4)C2)C3)n[nH]c1=S,-5.2
